Our source for the ratio response (% of DMSO) values is PubChem BioAssay AID602430 (NMMLSC, 2012).

The assay has as its target ATP-binding cassette sub-family B member 6 (Homo sapiens) (UniProt Q9NP58). The assay can be described thus: ABCB6 transporter inhibitors, confirmation, K562-ABCB6 cells, flow cytometry, cherry pick 1 (AID 602430).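 Also: median porphyrin fluorescence at 575 nm with 488 nm excitation from mitochondria; lower ratio means less porphyrin signal so ABCB6 inhibition.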 Particulars: K562-ABCB6 porphyrin accumulation, 1 h, at 10 µM, stronger effect = lower value. On the technique in general: In flow cytometry, cells or beads pass a laser one at a time.

The other results are listed elsewhere or left out. A number with no mark means an inactive call.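 The calls were made as follows: active = repeat-averaged ratio response below 75% of DMSO, the collection mean minus 3 SD; inactive = the rest.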

Chain of ATP-binding cassette sub-family B member 6 (Homo sapiens) (Q9NP58 whole entry, looked up): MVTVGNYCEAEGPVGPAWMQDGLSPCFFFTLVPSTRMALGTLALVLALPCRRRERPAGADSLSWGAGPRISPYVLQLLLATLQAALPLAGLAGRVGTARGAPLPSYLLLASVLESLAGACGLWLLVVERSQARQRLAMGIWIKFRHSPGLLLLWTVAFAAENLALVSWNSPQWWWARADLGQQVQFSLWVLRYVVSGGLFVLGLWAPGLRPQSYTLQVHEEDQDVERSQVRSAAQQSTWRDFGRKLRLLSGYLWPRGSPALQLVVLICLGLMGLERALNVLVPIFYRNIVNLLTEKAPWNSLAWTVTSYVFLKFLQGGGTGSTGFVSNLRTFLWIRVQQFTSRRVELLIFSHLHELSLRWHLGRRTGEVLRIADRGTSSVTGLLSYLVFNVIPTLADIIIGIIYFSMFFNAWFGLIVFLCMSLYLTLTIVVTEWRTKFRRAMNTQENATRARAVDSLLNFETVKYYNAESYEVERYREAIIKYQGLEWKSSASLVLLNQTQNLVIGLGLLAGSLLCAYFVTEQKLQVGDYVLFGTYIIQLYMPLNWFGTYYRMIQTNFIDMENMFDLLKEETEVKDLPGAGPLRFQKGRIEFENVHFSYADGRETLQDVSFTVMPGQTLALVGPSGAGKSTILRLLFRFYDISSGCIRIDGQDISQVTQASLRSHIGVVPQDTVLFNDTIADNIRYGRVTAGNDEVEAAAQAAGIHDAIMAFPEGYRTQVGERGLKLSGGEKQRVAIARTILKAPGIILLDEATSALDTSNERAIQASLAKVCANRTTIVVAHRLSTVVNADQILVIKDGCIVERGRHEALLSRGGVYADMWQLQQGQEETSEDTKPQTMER

Consider `COc1cccc(N(CC(=O)N2CCc3ccccc3C2)S(C)(=O)=O)c1`, for which the ratio response (% of DMSO) was 100%.

As for `CC(C(=O)Nc1ccc(F)c(F)c1F)N1CCCCCC1` (centres undefined), the ratio response (% of DMSO) was 101%.

As for `CC(C)C(=O)NCC(c1cccs1)S(=O)(=O)c1ccc(F)cc1` (centres undefined), the ratio response (% of DMSO) was 100%.

In the case of `Cc1cc(C)cc(NC(=O)NCc2ccccn2)c1`, the ratio response (% of DMSO) is 96%.

Regarding `OCCC1CN(Cc2cnc(-c3ccccc3)s2)CCN1CCc1ccccc1` (centres undefined), the ratio response (% of DMSO) was 102%.

On to `Cc1ccccc1NC(=O)C(C)OC(=O)CCC(=O)N(CC(C)C)c1c(N)n(CC(C)C)c(=O)[nH]c1=O` (centres undefined), for which the ratio response (% of DMSO) is 101%.

`Cc1ccccc1OCC(=O)Nc1nnc(S(=O)(=O)N2CCCC2)s1`: the ratio response (% of DMSO) is 101%.

For `O=C(COc1ccc(-n2cnnn2)cc1)Nc1ccccc1Cl`, the ratio response (% of DMSO) is 99%.

With `COC(=O)CNC(=O)c1cc(-c2ccncc2)nc2ccccc12`, the ratio response (% of DMSO) is 101%.

With `Cc1nn(-c2ccccc2)c(C)c1C(=O)OCC(=O)NC(=O)NC1CCCCC1`, the ratio response (% of DMSO) is 97%.

In the case of `Cc1ccc(SCC(=O)Nc2ncc(C)s2)cc1`, the ratio response (% of DMSO) is 103%.

As for `COc1ccc(CCNC2=C(Cl)C(=O)N(Cc3ccccc3)C2=O)cc1OC`, the ratio response (% of DMSO) is 100%.

Consider `Cc1cccc(CS(=O)(=O)c2ncc(Cl)c(C(=O)Nc3ccc(F)cc3)n2)c1`, for which the ratio response (% of DMSO) was 89%.

In the case of `CCC(=O)N1CCCC1(C)C(=O)Nc1ccc2c(c1)CCN2C(C)=O` (centres undefined), the ratio response (% of DMSO) is 99%.

For `CC1(C)Cc2c(C#N)c(SCc3nc4ccccc4[nH]3)nc(N3CCOCC3)c2CO1`, the ratio response (% of DMSO) is 96%.

Turning to `CC1(C(=O)NS(=O)(=O)c2cccc(F)c2)CCN1C(=O)Cc1cc(F)ccc1F` (centres undefined), the ratio response (% of DMSO) is 97%.

With `Cc1ccc(NC(=O)N2CCC(c3nc4c(nnn4Cc4c(F)cccc4Cl)c(=O)[nH]3)CC2)cc1`, the ratio response (% of DMSO) was 98%.

As to `CCn1c(COc2ccccc2)nnc1SCC(=O)Nc1ccc2c(c1)OCCO2`, the ratio response (% of DMSO) is 97%.

`CCS(=O)(=O)N1CCC(N2CCN(c3ccccc3)CC2)CC1`: the ratio response (% of DMSO) was 103%.

For the compound `O=C1CCCC2=C1C(c1cccs1)n1nc(SCc3ccccc3)nc1N2` (centres undefined), the ratio response (% of DMSO) is 102%.

As to `COc1cc2[nH]c(=S)n(Cc3ccc(F)cc3)c(=O)c2cc1OC`, the ratio response (% of DMSO) is 100%.

Consider `Cc1ccc2nc3c(cc(C(=O)NCCc4ccccc4)c(=N)n3CC3CCCO3)c(=O)n2c1` (centres undefined), for which the ratio response (% of DMSO) was 102%.

In the case of `Cc1cccc(NC(=O)c2nc(S(=O)(=O)Cc3ccccc3)ncc2Cl)c1`, the ratio response (% of DMSO) was 90%.

Take `COc1ccccc1C(=O)C(O)c1ccccc1OC` (centres undefined): the ratio response (% of DMSO) is 102%.

Regarding `O=C(Cc1cccs1)NCc1cccc(C(F)(F)F)c1`, the ratio response (% of DMSO) was 103%.

Regarding `Cc1ccc(Cl)cc1N1CCN(C(=O)c2cccc3c(=O)c(C)c(-c4ccccc4)oc23)CC1`, the ratio response (% of DMSO) is 102%.

On to `O=C(Nn1cnc2ccccc2c1=O)c1ccc(F)cc1Cl`, for which the ratio response (% of DMSO) was 93%.

With `O=C(NCCSc1ncc(-c2ccccc2)[nH]1)c1ccco1`, the ratio response (% of DMSO) was 102%.

Regarding `O=C(c1ccc(Cl)cc1)c1cnc(Nc2ccccc2)s1`, the ratio response (% of DMSO) was 102%.

As to `COc1ccc(CCNS(=O)(=O)c2ccc(F)cc2)cc1OC`, the ratio response (% of DMSO) is 101%.

As to `CCOc1ccc(NC(=O)CC2NCCNC2=O)cc1` (centres undefined), the ratio response (% of DMSO) is 100%.

`CCCOC(=O)C1=C(C)NC2=C(C(=O)C(C(=O)OC)C(C)C2)C1c1ccc(N(C)C)cc1` (centres undefined): the ratio response (% of DMSO) was 100%.

As for `CCOC(=O)N1CCN(C(=O)CN(C2CCCCC2)S(C)(=O)=O)CC1`, the ratio response (% of DMSO) is 101%.

`Cc1cccc(N2CCN(C(=O)CCS(=O)(=O)c3ccc4c(c3)NC(=O)C(C)S4)CC2)c1C` (centres undefined): the ratio response (% of DMSO) is 96%.
